These results are taken from PubChem BioAssay (NCATS).

Results filed as inconclusive are left out. A number with no mark means an inactive call. Activity calls are given as the source filed them. Calls come from the whole dose curve; as a rule, active = well fitted cell-killing curve with a large enough effect; inconclusive = small, poorly fitted or top-dose-only effect, or effect the other way; inactive = no such curve, though single readings can be large or run the other way. Starred links: 1 amine or outer side, 2 acyl side, 3 side chain; linkers in the order of their positions; H or OH if unused. Positions of bridges follow the written chain, without caps; N, C: chain ends. Non-standard residues stand in square brackets, D forms with d. Residues, ends and D or L forms follow the SMILES beside them. Chains are numbered I, II in the order given. Actinocin(9to1) = Cc1c2oc3c(C)ccc(C(=O)[*:1])c3nc-2c(C(=O)[*:2])c(N)c1=O; NMeV = CN[CH](C(=O)O)C(C)C; Sar = CNCC(=O)O
Potency is the fitted concentration of half-maximal effect.

A short description of this assay: Quantitative High-Throughput drug screen in 47 multiple myeloma cell lines against the NCATS MIPE library collection: OCIMY7_PLB cell viability assay (AID 1918987). Note: nearly all actives have a fitted effect of over 65% in size. The note with it: OCI-MY7 myeloma viability, CellTiter-Glo ATP, 48 h; viability (% of DMSO): at 45.8 µM (top of the series). An excerpt: PI: Beverly A. Mock Ph.D.
Laboratory of Cancer Biology and Genetics,
Center for Cancer Research, National Cancer Institute,
National Institute of Health, Bethesda, Maryland
Drug resistance and disease progression are common in multiple myeloma (MM) patients, underscoring the need for new therapeutic combinations. […] We hypothesized that effective combinations would reduce MYC expression and enhance p16 activity. […] These preclinical data identify potentially useful drug combinations for evaluation in drug-resistant MM and reveal potential mechanisms of combined drug sensitivity.
Described herein is the primary MIPE qHTS used to cherrypick compounds. Validated compounds were then further tested for potential synergistic activiy.
[1] Peat TJ, Gaikwad SM, Dubois W, Gyabaah-Kessie N, Zhang S, Gorjifard S, Phyo Z, Andres M, Hughitt VK, Simpson RM, Miller MA, Girvin AT, Taylor A, Williams D, D'Antonio N, Zhang Y, Rajagopalan A, Flietner E, Wilson K, Zhang X, Shinn P, Klumpp-Thomas C, McKnight C, Itkin Z, Chen L, Kazandijian D, Zhang J, Michalowski AM, Simmons JK, Keats J, Thomas CJ, Mock BA. Drug combinations identified by high-throughput screening promote cell cycle transition and upregulate Smad pathways in myeloma. Cancer Lett. 2023 Aug 1;568:216284. doi: 10.1016/j.canlet.2023.216284. Epub 2023 Jun 24. PMID: 37356470; PMCID: PMC10408729.
SEQUENCE No. (e.g., 1, 2, 3, etc.); […] (e.g., Cells, Incubation, Reagent, etc.); VALUE and DESCRIPTION.
1; Cells; 5 uL; white, solid bottom 1536-well Greiner assay plate.
2; Compounds; 23 nL; Kalypsis pin tool (Wako USA) equipped with a 1536-well pin head to transfer to the assay plates.
3; Incubation; 48 hours; 37C incubation.
4; Reagent;5uL; CellTiter Glo (Promega).
5; Detector; 425V; Luminescence; Viewlux PerkinElmer.
NOTES (numbers refer to Sequence numbers above)
1. The cell-based screening methods employed in this study were like those previously published. Briefly, the corresponding myeloma cell lines were screened in 1,536-well plates with 500 cells, 5-uL per well for inhibition of cell viability (assessed by measuring ATP levels with CellTiterGlo).
2. NCATS MIPE 4.0 library of approved and investigational drugs were added using the Kalypsis pin tool. Wells treated with DMSO only for 100% viability and media only for 0% viability were used as controls.
3. The assay plates were covered and incubated for 48 hours in a 37C, 5% CO2 incubator with controlled humidity.
4. After 48 hours, CellTilter-GloTM luminescent substrate mix (Promega) reagent was added to the assay plate and plates we incubated for 5 min at room temperature.
5. Signal was measured as median relative luminescence units on a ViewLux (PerkinElmer) multiplate reader.
[1] Heske CM, Davis MI, Baumgart JT, Wilson K, Gormally MV, Chen L, Zhang X, Ceribelli M, Duveau DY, Guha R, Ferrer M, Arnaldez FI, Ji J, Tran HL, Zhang Y, Mendoza A, Helman LJ, Thomas CJ. Matrix Screen Identifies Synergistic Combination of PARP Inhibitors and Nicotinamide Phosphoribosyltransferase (NAMPT) Inhibitors in Ewing Sarcoma. Clin Cancer Res. 2017 Dec 1;23(23):7301-7311. doi: 10.1158/1078-0432.CCR-17-1121. Epub 2017 Sep 12. PMID: 28899971; PMCID: PMC6636827.
As for `CCOC(=O)N1CCN([N+]([O-])=NOc2ccc([N+](=O)[O-])cc2C#N)CC1`, the Potency was 0.59 µM (active).

As for `CN(N=O)C(=O)N[C@H]1C(O)OC(CO)[C@@H](O)[C@H]1O` (stereo not given in full), the “viability (% of DMSO)” value is 100%.

For the compound `COc1cc(OC)cc(-c2ccc3ncc4ccc(=O)n(-c5ccc(N6CCNCC6)c(C(F)(F)F)c5)c4c3c2)c1`, the Potency was 1.18 µM (active).

For `FC(F)c1nc2ccccc2n1-c1nc(N2CCOCC2)nc(N2CCOCC2)n1`, the Potency was 0.372 µM (active).

Turning to `COC[C@H](NC(=O)c1cnc(C)s1)C(=O)N[C@@H](COC)C(=O)N[C@@H](Cc1ccccc1)C(=O)[C@@]1(C)CO1`, the Potency was 0.0526 µM (active).

As for `Nc1ccc(C(=O)Nc2cccc(-c3nc(N4CCOCC4)c4oc5ncccc5c4n3)c2)cn1`, the Potency is 3.32 µM (active).

On to `CCN(C(=O)c1c(O)c2c(Cl)cccc2n(C)c1=O)c1ccccc1`, for which the “viability (% of DMSO)” value is 199%.

Take `c1ccc2c(Oc3nc(Nc4ccc(N5CCOCC5)cc4)c4ncn(C5CCCCC5)c4n3)cccc2c1`: the Potency is 14.8 µM (active).

For the compound `Oc1cc2c(cc1O)C1c3ccc(O)c(O)c3OCC1(O)C2` (stereo not given), the “viability (% of DMSO)” value is 162%.

With `N#CNC(=NCCCCCCOc1ccc(Cl)cc1)Nc1ccncc1`, the “viability (% of DMSO)” value was 3.98%.

For `Cc1cncc2cccc(S(=O)(=O)N3CCCN(C(=O)CN)C[C@@H]3C)c12`, the Potency was 11.8 µM (active).

With `C[C@]12C=CC(=O)N[C@@H]1CC[C@H]1[C@H]3CC[C@@H](C(=O)Nc4cc(C(F)(F)F)ccc4C(F)(F)F)[C@@]3(C)CC[C@@H]12`, the Potency was 16.6 µM (active).

Regarding `COc1cc2c(cc1O)CCC1C2CC[C@@]2(C)C1CC[C@@H]2O` (stereo not given in full), the Potency is 0.469 µM (active).

For `O=C(Nc1cccc(Nc2ncc(Br)c(NCCc3cnc[nH]3)n2)c1)N1CCCC1`, the Potency was 3.72 µM (active).

On to `NC(=O)Nc1cc(-c2ccc(CN3CCOCC3)cc2)sc1C(N)=O`, for which the Potency is 0.0833 µM (active).

With `O=C1c2c(O)cccc2[C@@H]([C@@H]2O[C@H](CO)[C@@H](O)[C@H](O)[C@H]2O)c2cc(CO)cc(O)c21`, the “viability (% of DMSO)” value is 146%.

On to `CN1CCc2c(c3ccccc3n2Cc2ccc(C(=O)NO)cc2)C1`, for which the Potency is 9.35 µM (active).

On to `C=CC(=O)Nc1cc(NC(=O)c2ccc(C)c(NC(=O)c3ccno3)c2)cc(C(F)(F)F)c1`, for which the Potency was 16.6 µM (active).

As for `CCOc1cc2c(c(F)c1OCC)C(=N)N(CC(=O)c1cc(N3CCOCC3)c(OC)c(C(C)(C)C)c1)C2`, the Potency is 7.43 µM (active).

As for `CNC(=O)Nc1ccc(-c2nc(N3CC4CCC(C3)O4)c3cnn(C4CCC5(CC4)OCCO5)c3n2)cc1`, the Potency was 3.72 µM (active).

In the case of `Cc1c2oc3c(C)ccc(C(=O)NC4C(=O)NC(C(C)C)C(=O)N5CCCC5C(=O)N(C)CC(=O)N(C)C(C(C)C)C(=O)OC4C)c3nc-2c(C(=O)NC2C(=O)NC(C(C)C)C(=O)N3CCCC3C(=O)N(C)CC(=O)N(C)C(C(C)C)C(=O)OC2C)c(N)c1=O` (stereo not given) (I: TVP[Sar][NMeV] / II: TVP[Sar][NMeV]; ester I:1-I:C, II:1-II:C; linker I:N-II:N via Actinocin(9to1); configuration not given here), the “viability (% of DMSO)” value is 2.47%.

On to `C#Cc1cccc(Nc2ncnc3cc(OCCOC)c(OCCO)cc23)c1`, for which the Potency is 1.87 µM (active).

Take `NC(=O)N1CCC(CC(=O)N2CCC([C@H]3c4ncc(Br)cc4CCc4cc(Cl)cc(Br)c43)CC2)CC1`: the Potency was 0.743 µM (active).

`COC1=C(OC)C(=O)C(CC=C(C)CCC=C(C)CCC=C(C)CCC=C(C)CCC=C(C)CCC=C(C)CCC=C(C)CCC=C(C)CCC=C(C)CCC=C(C)C)=C(C)C1=O`: the “viability (% of DMSO)” value is 187%.

As to `C=CC(=O)Nc1cccc(Nc2nc(NC3CCC(N(C)C)CC3)nc3c2ncn3C(C)C)c1` (stereo not given), the Potency was 0.0743 µM (active).

Turning to `Nc1nc(=O)n([C@H]2C[C@H](O)[C@@H](CO)O2)cc1F`, the Potency is 0.526 µM (active).

On to `CC[C@]12C=CCN3CC[C@@]4(c5cc([C@@]6(C(=O)OC)C[C@H]7C[C@@H](C(C)(F)F)CN(Cc8c6[nH]c6ccccc86)C7)c(OC)cc5N(C)[C@H]4[C@@](O)(C(=O)OC)[C@H]1OC(C)=O)[C@@H]32`, for which the Potency was 0.001 µM (active).

In the case of `O=C(C=Cc1ccc(CN(CCO)CCc2c[nH]c3ccccc23)cc1)NO`, the Potency was 0.0833 µM (active).

Regarding `CN1[C@H]2CC(OC(=O)[C@@H](CO)c3ccccc3)C[C@H]1[C@H]1O[C@H]12` (stereo not given in full), the “viability (% of DMSO)” value is 166% [at 23.2 µM].

On to `CCN1CCN(C(=O)N[C@H](C(=O)N[C@@H]2C(=O)N3C(C(=O)O)=C(CSc4nnnn4C)CS[C@@H]23)c2ccc(O)cc2)C(=O)C1=O`, for which the “viability (% of DMSO)” value was 190% [at 15.3 µM].

For the compound `C=CC(=O)N1CCc2ccc(-n3c(=O)ccc4cnc5ccc(-c6cnn(C)c6)cc5c43)cc21`, the Potency is 0.833 µM (active).

Take `CC(C)C[C@H](NC(=O)[C@@H](NC(=O)c1cccc(-c2ccccc2)n1)[C@@H](C)O)B(O)O`: the Potency was 0.0148 µM (active).

Regarding `C=CC(=O)Nc1ccc2ncnc(Nc3ccc(OCc4cccc(F)c4)c(Cl)c3)c2c1`, the Potency was 0.105 µM (active).

For the compound `C=C1C(=O)O[C@H]2[C@@H]1CCC(C)=CCC[C@@]1(C)O[C@@H]21`, the Potency is 0.526 µM (active).

`CN(C)c1ccc2cc(C(=O)N[C@@H](CCCN=C(N)CCl)C(=O)NCc3ccccc3)ccc2c1`: the Potency was 13.2 µM (active).

Take `CC1=C(C(=O)Nc2cc3cn[nH]c3cc2F)C(c2ccc(Cl)cc2F)N=C(c2ccnc(Cl)c2)N1` (stereo not given): the Potency is 5.9 µM (active).

With `CN1C(C(=O)Nc2ccccn2)=C(O)c2sc(Cl)cc2S1(=O)=O`, the Potency is 1.32 µM (active).

Turning to `COc1cccc2c1C(=O)c1c(O)c3c(c(O)c1C2=O)C[C@@](O)(C(=O)CO)C[C@@H]3O[C@H]1C[C@H](N)[C@@H](O)[C@H](C)O1`, the Potency is 2.09 µM (active).

Consider `CC(=O)ON=C1C(c2c(O)[nH]c3cc(Br)ccc23)=Nc2ccccc21`, for which the Potency is 1.48 µM (active).

`CC(C)Oc1ccc(C(=O)N[C@H](CNC(=O)CN(C)C)Cc2ccc(-c3cn4cccc([C@H](C)O)c4n3)cc2)cc1Cl`: the Potency is 0.332 µM (active).
